This note sets out measurements from PubChem BioAssay (EPA / NIEHS).

Settings in all cases: mRNA level, 48 h; actives raise or lower the signal
Read-out in assay [1]: Cytochrome P450 (CYP24A1), CYP24A1 (gene 1591)
Description: LTEA_HepaRG_CYP24A1: Life Technologies and Expression Analysis (LTEA) Assay for Cytochrome P450 (CYP24A1) using HepaRG (AID 2283478). Put shortly: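 qRT-PCR read-out: CYP24A1 transcript levels normalized to three housekeeping genes, bidirectional curve fits against 0.5% DMSO baseline. Human HepaRG cells treated 48 h with chemicals at eight concentrations from 100 uM in half-log steps.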

Read-out in assay [2]: Cytochrome P450 (CYP1A2), CYP1A2 (gene 1544)
Kind of assay: LTEA_HepaRG_CYP1A2: Life Technologies and Expression Analysis (LTEA) Assay for Cytochrome P450 (CYP1A2) using HepaRG (AID 2283479). An outline of the steps:
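HepaRG, 48 h exposure, top 100 uM, half-log 8-pt, 0.5% DMSO vehicle, duplicates. Readout: TaqMan qRT-PCR of CYP1A2 mRNA, housekeeping-normalized (ACTB/GAPDH/POLR2A). Gain/loss fit relative to DMSO baseline.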

Read-out in assay [3]: cysteine-aspartic acid protease (CASP8), CASP8 (gene 841)
Kind of assay: LTEA_HepaRG_CASP8: Life Technologies and Expression Analysis (LTEA) Assay for cysteine-aspartic acid protease (CASP8) using HepaRG (AID 2283480). An outline of the steps:
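qRT-PCR readout of CASP8 mRNA, normalized to three housekeeping genes, after 48 h chemical exposure of HepaRG cells; 8-point half-log series, top 100 uM, 0.5% DMSO vehicle. Bidirectional curve fitting against DMSO baseline.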

Read-out in assay [4]: Cytochrome P450 (CYP2B6), CYP2B6 (gene 1555)
Kind of assay: LTEA_HepaRG_CYP2B6: Life Technologies and Expression Analysis (LTEA) Assay for Cytochrome P450 (CYP2B6) using HepaRG (AID 2283481). Put shortly: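 Read-out is CYP2B6 mRNA by TaqMan qRT-PCR, normalized to three housekeeping genes and fitted bidirectionally against 0.5% DMSO baseline. Human HepaRG cells received test chemicals for 48 h, top concentration 100 uM, half-log dilutions.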

Read-out in assay [5]: Cytochrome P450 2C19 (Homo sapiens) (UniProt P33261)
Description: LTEA_HepaRG_CYP2C19: Life Technologies and Expression Analysis (LTEA) Assay for CYP2C19 using HepaRG (AID 2283482). An outline of the steps: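 HepaRG, 48 h chemical exposure, 8-pt half-log series from 100 uM in 0.5% DMSO, duplicates. Readout: CYP2C19 mRNA by TaqMan qRT-PCR, housekeeping-normalized. Bidirectional fit vs DMSO baseline; phenobarbital 1mM as induction control.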

Read-out in another assay: CYP2C8 (gene 1558)
Kind of assay: LTEA_HepaRG_CYP2C8: Life Technologies and Expression Analysis (LTEA) Assay for CYP2C8 using HepaRG (AID 2283483). Put shortly: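 HepaRG (human liver line), 48 h chemical exposure, 8-pt half-log series from 100 uM, 0.5% DMSO vehicle. Readout: CYP2C8 transcript by qRT-PCR, housekeeping-normalized. Bidirectional fit vs DMSO baseline.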

Read-out in the next assay: CYP2C9 (gene 1559)
Kind of assay: LTEA_HepaRG_CYP2C9: Life Technologies and Expression Analysis (LTEA) Assay for CYP2C9 using HepaRG (AID 2283484). Put shortly:
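HepaRG, 48 h dosing, 8-pt half-log series, top 100 uM, 0.5% DMSO vehicle. Read-out: CYP2C9 transcript by TaqMan qRT-PCR, housekeeping-normalized (ACTB/GAPDH/POLR2A). Gain or loss fitted vs DMSO baseline.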

Read-out in a further assay: CYP4A11 (gene 1579)
Kind of assay: LTEA_HepaRG_CYP4A11: Life Technologies and Expression Analysis (LTEA) Assay for CYP4A11 using HepaRG (AID 2283486). An outline of the steps:
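CYP4A11 transcript levels were quantified by TaqMan qRT-PCR after HepaRG human liver cells were treated for 48 hours with test chemicals (top 100 uM, half-log dilutions, 0.5% DMSO). Gain or loss of signal was fitted relative to DMSO.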

Read-out in assay [6]: Cytochrome P450 3A4 (Homo sapiens) (UniProt P08684)
Description: LTEA_HepaRG_CYP3A4: Life Technologies and Expression Analysis (LTEA) Assay for CYP3A4 using HepaRG (AID 2283487). Put shortly: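 HepaRG, 48 h exposure, 8-pt CRC from 100 uM (half-log), 0.5% DMSO, duplicates; serum-free induction medium. Readout: CYP3A4 mRNA, qRT-PCR, ACTB/GAPDH/POLR2A normalization. Bidirectional fit vs DMSO.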

Read-out in assay [7]: DNA damage-inducible transcript 3 (DDIT3), DDIT3 (gene 1649)
Kind of assay: LTEA_HepaRG_DDIT3: Life Technologies and Expression Analysis (LTEA) Assay for DNA damage-inducible transcript 3 (DDIT3) using HepaRG (AID 2283488). Put shortly:
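Cells are human HepaRG liver cells treated for 48 h with eight half-log concentrations up to 100 uM in 0.5% DMSO. Transcript levels come from qRT-PCR normalized to three housekeeping genes, with activity fitted in both directions relative to vehicle.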

Read-out in assay [8]: Early growth response protein 1 (EGR1) transcription factor, EGR1 (gene 1958)
Kind of assay: LTEA_HepaRG_EGR1: Life Technologies and Expression Analysis (LTEA) Assay for Early growth response protein 1 (EGR1) transcription factor using HepaRG (AID 2283490). An outline of the steps:
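HepaRG, 48 h exposure, 8-pt half-log series from 100 uM, 0.5% DMSO vehicle; EGR1 transcript by TaqMan qRT-PCR (Fluidigm array), housekeeping-normalized; bidirectional fit relative to DMSO baseline.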

Read-out in assay [9]: Ezrin (EZR), EZR (gene 7430)
Description: LTEA_HepaRG_EZR: Life Technologies and Expression Analysis (LTEA) Assay for Ezrin (EZR) using HepaRG (AID 2283491). Put shortly: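 Read-out is EZR transcript level by qRT-PCR, normalized to three housekeeping genes and fitted bidirectionally against the DMSO control. Human HepaRG cells received test chemicals for 48 h at eight half-log concentrations up to 100 uM in 0.5% DMSO.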

Read-out in assay [10]: Cytochrome P450 3A7 (Homo sapiens) (UniProt P24462)
Description: LTEA_HepaRG_CYP3A7: Life Technologies and Expression Analysis (LTEA) Assay for CYP3A7 using HepaRG (AID 2283492). Put shortly:
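CYP3A7 transcript levels were read by TaqMan qRT-PCR on Fluidigm arrays after 48 h chemical exposure of human HepaRG cells, with housekeeping-gene normalisation. Eight half-log concentrations up to 100 uM in 0.5% DMSO were tested in duplicate.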

Read-out in the next assay: CYP3A5 (gene 1577)
Description: LTEA_HepaRG_CYP3A5: Life Technologies and Expression Analysis (LTEA) Assay for CYP3A5 using HepaRG (AID 2283493). An outline of the steps: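 Human HepaRG hepatic cells receive 48 h chemical treatment at eight concentrations (half-log steps from 100 uM) in 0.5% DMSO. Expression of CYP3A5 is quantified by Fluidigm qRT-PCR and normalized to three reference genes.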

Read-out in assay [11]: Fatty Acid-Binding Protein 1 (FABP1), FABP1 (gene 2168)
Kind of assay: LTEA_HepaRG_FABP1: Life Technologies and Expression Analysis (LTEA) Assay for Fatty Acid-Binding Protein 1 (FABP1) using HepaRG (AID 2283494). An outline of the steps:
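qRT-PCR readout of FABP1 transcript (normalized to three housekeeping genes) after 48 h chemical exposure of HepaRG cells; eight concentrations, half-log steps, max 100 uM, 0.5% DMSO vehicle; gain or loss fitted relative to DMSO baseline.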

Read-out in assay [12]: Cytochrome P450 7A1 (Homo sapiens) (UniProt P22680)
Description: LTEA_HepaRG_CYP7A1: Life Technologies and Expression Analysis (LTEA) Assay for Cytochrome P450 7A1 (CYP7A1) using HepaRG (AID 2283496). Put shortly: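 HepaRG, 48 h exposure, 8-pt half-log series from 100 uM, 0.5% DMSO vehicle, duplicates. Readout: TaqMan qRT-PCR mRNA vs three housekeeping genes; bidirectional curve fit against DMSO baseline.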

Read-out in assay [13]: Glutathione S-Transferase (GSTA2), GSTA2 (gene 2939)
Kind of assay: LTEA_HepaRG_GSTA2: Life Technologies and Expression Analysis (LTEA) Assay for Glutathione S-Transferase (GSTA2) using HepaRG (AID 2283497). Put shortly: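 qRT-PCR readout of GSTA2 transcript, normalized to three housekeeping genes, fitted bidirectionally against 0.5% DMSO baseline. Differentiated HepaRG cells received compound for 48 h at 8 concentrations (top 100 uM, half-log steps).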

Read-out in a further assay: CYP2E1 (gene 1571)
Description: LTEA_HepaRG_CYP2E1: Life Technologies and Expression Analysis (LTEA) Assay for CYP2E1 using HepaRG (AID 2283485). An outline of the steps:
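Readout is qRT-PCR of CYP2E1 mRNA, normalized to three housekeeping genes and fitted bidirectionally against 0.5% DMSO. HepaRG cells were dosed 48 h at eight concentrations, highest 100 uM with half-log dilutions.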

Read-out in assay [14]: Cytochrome P450 4A22 (Homo sapiens) (UniProt Q5TCH4)
Description: LTEA_HepaRG_CYP4A22: Life Technologies and Expression Analysis (LTEA) Assay for Cytochrome P450 4A22 (CYP4A22) using HepaRG (AID 2283495). Put shortly: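 HepaRG, 48 h post-plating -> serum-free induction medium; dosed 48 h, duplicate, 8 conc. (100 uM top, half-log), 0.5% DMSO. Readout: CYP4A22 mRNA by qRT-PCR, ACTB/GAPDH/POLR2A normalization; gain/loss fit relative to DMSO.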

Read-out in assay [15]: Pro-epidermal growth factor (Homo sapiens) (UniProt P01133)
Description: LTEA_HepaRG_EGF: Life Technologies and Expression Analysis (LTEA) Assay for Epidermal growth factor (EGF) using HepaRG (AID 2283489). An outline of the steps:
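qRT-PCR readout of EGF transcript after 48 h chemical exposure of HepaRG cells; eight concentrations from 100 uM down in half-log steps, duplicate wells, 0.5% DMSO vehicle. Bidirectional curve fitting against DMSO baseline.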

Structures are written as SMILES. The source made the active and inactive calls. Rule for the calls: active = hit-call score of the fitted dose curve at least 0.9, where 1 is the maximum; inactive = score below 0.9.

A word on the AC50: it is the concentration giving half of the maximal activity seen.

Sequence of Cytochrome P450 3A7 (Homo sapiens) (P24462 whole entry, looked up): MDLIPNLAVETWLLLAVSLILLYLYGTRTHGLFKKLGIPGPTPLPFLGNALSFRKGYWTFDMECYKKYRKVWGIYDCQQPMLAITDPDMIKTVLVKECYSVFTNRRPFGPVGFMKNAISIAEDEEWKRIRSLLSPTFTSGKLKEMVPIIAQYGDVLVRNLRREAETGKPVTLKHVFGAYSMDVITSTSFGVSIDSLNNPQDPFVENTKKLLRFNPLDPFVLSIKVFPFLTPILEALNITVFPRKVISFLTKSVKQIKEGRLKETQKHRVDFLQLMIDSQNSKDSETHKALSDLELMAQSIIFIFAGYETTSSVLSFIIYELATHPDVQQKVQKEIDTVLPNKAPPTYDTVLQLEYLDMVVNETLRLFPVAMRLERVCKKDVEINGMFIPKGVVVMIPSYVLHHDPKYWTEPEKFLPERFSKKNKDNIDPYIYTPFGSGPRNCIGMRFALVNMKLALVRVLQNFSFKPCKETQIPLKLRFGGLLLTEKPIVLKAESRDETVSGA
Sequence of Cytochrome P450 3A4 (Homo sapiens) (P08684 whole entry, looked up): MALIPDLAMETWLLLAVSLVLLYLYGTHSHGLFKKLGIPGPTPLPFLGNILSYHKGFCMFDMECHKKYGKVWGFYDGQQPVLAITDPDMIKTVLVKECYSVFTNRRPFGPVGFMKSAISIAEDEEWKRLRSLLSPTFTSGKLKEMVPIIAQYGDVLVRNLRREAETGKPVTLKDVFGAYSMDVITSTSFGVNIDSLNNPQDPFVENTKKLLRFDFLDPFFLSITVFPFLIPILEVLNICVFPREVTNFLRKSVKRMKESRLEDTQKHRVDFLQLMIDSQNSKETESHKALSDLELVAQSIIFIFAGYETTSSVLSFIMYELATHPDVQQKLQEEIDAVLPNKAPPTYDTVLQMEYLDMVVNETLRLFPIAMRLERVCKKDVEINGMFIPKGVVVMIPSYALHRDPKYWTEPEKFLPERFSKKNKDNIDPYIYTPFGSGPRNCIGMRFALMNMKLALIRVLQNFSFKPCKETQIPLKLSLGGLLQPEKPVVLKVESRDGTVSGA
Sequence of Cytochrome P450 2C19 (Homo sapiens) (P33261 whole entry, looked up): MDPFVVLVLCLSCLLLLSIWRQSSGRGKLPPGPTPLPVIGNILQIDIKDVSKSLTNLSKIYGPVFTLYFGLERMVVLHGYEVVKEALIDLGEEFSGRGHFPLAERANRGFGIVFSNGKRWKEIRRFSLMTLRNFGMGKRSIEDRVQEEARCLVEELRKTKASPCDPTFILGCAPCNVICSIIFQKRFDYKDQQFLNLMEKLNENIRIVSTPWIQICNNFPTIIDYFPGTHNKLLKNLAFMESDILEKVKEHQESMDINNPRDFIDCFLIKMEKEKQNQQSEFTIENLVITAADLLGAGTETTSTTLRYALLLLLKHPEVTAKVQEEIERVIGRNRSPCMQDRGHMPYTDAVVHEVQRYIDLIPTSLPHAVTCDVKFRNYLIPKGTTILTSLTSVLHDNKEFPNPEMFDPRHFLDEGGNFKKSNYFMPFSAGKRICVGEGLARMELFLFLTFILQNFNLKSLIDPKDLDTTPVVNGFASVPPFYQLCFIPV

With `CCCCOC(=O)CCCCC(=O)OCCCC`, the call (in assay [1]; in [3]; in assay [4]; in [5]; with CYP2C8 (gene 1558); with CYP2C9 (gene 1559)) was inactive. Further, the call (with CYP4A11 (gene 1579); in assay [6]; in [7]; in assay [8]; in assay [9]; in assay [10]) was inactive. For the same molecule, the molecule was called inactive (with CYP3A5 (gene 1577); in assay [11]; in assay [12]; in [13]). For the same molecule, the AC50 in assay [2] was 50 µM (active).
Turning to `CC(C)c1cccc(C(C)C)c1`, the outcome (in [2]; in [3]; in [4]; in [5]; with CYP2C8 (gene 1558); with CYP2C9 (gene 1559)) was inactive. Moreover, the call (with CYP2E1 (gene 1571); in the assay with CYP4A11 (gene 1579); in assay [6]; in [7]; in assay [8]; in [9]) was inactive. The molecule was classed as inactive (in [10]; with CYP3A5 (gene 1577); in [11]; in [12]; in assay [13]).
As for `CN(C)CCCN1c2ccccc2Sc2ccc(Cl)cc21`, the result (in [1]; with CYP2C8 (gene 1558); in the assay with CYP2C9 (gene 1559); in assay [9]; in assay [10]; in assay [14]) was inactive. In addition, the AC50 in assay [2] is 19.4 µM (active); in assay [3], 94.5 µM (active); in assay [4] it was 2.21 µM (active); with CYP4A11 (gene 1579) it was 84.7 µM (active); in assay [7] it was 61.3 µM (active); in [8], 88.2 µM (active). Moreover, the AC50 is 83.7 µM (active) in the assay with CYP3A5 (gene 1577), 88.3 µM (active) in assay [11], 81.3 µM (active) in [12] and 86.4 µM (active) in assay [13].
On to `CC(C)NCC(O)c1ccc(O)c(O)c1` (stereo unspecified), for which the result (in assay [1]; in assay [3]; in the assay with CYP2C8 (gene 1558); with CYP4A11 (gene 1579); in [7]; in assay [15]) was inactive. Further, the outcome in [8] and in [14] was inactive. Further, the concentration at half-maximal activity (AC50) in [2] was 0.204 µM (active); in assay [4] it was 0.132 µM (active); with CYP2C9 (gene 1559), 0.175 µM (active); in assay [9], 1.8 µM (active); with CYP3A5 (gene 1577) it was 0.153 µM (active); in [11], 0.479 µM (active). In addition, the figures for the AC50 in assay [12] and in [13] were 0.212 µM (active) and 0.222 µM (active), respectively.
